# Compound activity deposited in PubChem BioAssay by National Center for Advancing Translational Sciences (NCATS).
# mIDH1 inhibitor: inhibitors of human mutant IDH1 R132H; O75874; 0.093% of 390,000 active; Potency, µM (highest dose often 76.6 µM), without a hit: top-dose activity change, negative = inhibition, hits mostly inhibitors; AID 602179; IDH1-R132H enzyme, NADPH consumption, diaphorase/resazurin fluorescence; further: potency means the concentration at half of the fitted maximal effect; on the % scale 0 is the no-effect control and ±100 the full control effect; nearly all actives have a fitted effect of over 65% in size
#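 IDH1-R132H (0.5 ug/mL) preincubated 30 min with compound, then NADPH (0.016 mM) and alpha-KG (2 mM) added; 80 min at RT, pH 7.5. Remaining NADPH coupled via diaphorase/resazurin to fluorescence (540/590 nm); concentration-response curves normalized to no-enzyme control.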
# a7 integrin act: integrin-mediated muscular dystrophy alleviation activation. alpha7betagal myoblasts, beta-gal FDG fluorescence, 48 h. Potency, µM (top dose mostly 38.3 µM), for inactives: at the top dose activation, actives largely listed as activators. 0.064% of 350,000 active. AID 624291;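 further: potency means the concentration at half of the fitted maximal effect; 100% = response of the positive control SU9516; nearly all actives have a fitted effect of over 60% in size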
#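 alpha7betagal+/- myoblasts (passage 13, 250/well) treated 48 h at 37C with compounds at 1:260 dilution of DMSO stock. Lysed, then beta-galactosidase activity read as FDG fluorescence (ex 480/em 540) after 30 min, with pre-read for autofluorescence.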
# DRD3 agonist: agonists of human D3 dopamine receptor; P35462; D3R DiscoveRx beta-arrestin cells, luminescence, 90 min; max activation, %; 0.58% of 410,000 active; in the data active means max activation above about 30%; further: 0% is about no effect
#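 Agonist-mode cell screen: cells plated at 1500/well and incubated overnight at 37 °C, then exposed to library compounds for 90 min at 37 °C. Detection reagent was added for 30–60 min at room temperature, and luminescence was read.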
# D3 antag: D3 dopamine receptor (human) antagonism. D3R cells, DiscoveRx beta-arrestin luminescence, antagonist mode; active compounds read low. max response, negative = inhibition, %. 2.5% of 360,000 active. AID 652054; in the data active means max response below about -50%; inconclusive means no clear call, values can overlap the other calls; further: on the % scale 0 is the no-effect control and ±100 the full control effect
#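 Cells expressing the human receptor were seeded at 1500 cells/well, incubated overnight at 37 degrees C in 5% CO2, then exposed to library compounds with dopamine controls for 90 minutes at 37 degrees C before luminescent detection.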
# B2AR arrestin: recruits beta-arrestin to the human beta2-adrenergic receptor | beta-arrestin recruitment to beta2AR, cell-based reporter | Potency, µM (titrated, usually from 46.1 µM), inactives show top-dose activation, usual class: activators | 0.02% of 330,000 active | AID 492947;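 further: potency means the concentration at half of the fitted maximal effect; 0% = DMSO controls and full agonism = EC100 isoproterenol or metaproterenol; nearly all actives have a fitted effect of over 65% in size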
# Target sequence (P07550 whole entry, looked up): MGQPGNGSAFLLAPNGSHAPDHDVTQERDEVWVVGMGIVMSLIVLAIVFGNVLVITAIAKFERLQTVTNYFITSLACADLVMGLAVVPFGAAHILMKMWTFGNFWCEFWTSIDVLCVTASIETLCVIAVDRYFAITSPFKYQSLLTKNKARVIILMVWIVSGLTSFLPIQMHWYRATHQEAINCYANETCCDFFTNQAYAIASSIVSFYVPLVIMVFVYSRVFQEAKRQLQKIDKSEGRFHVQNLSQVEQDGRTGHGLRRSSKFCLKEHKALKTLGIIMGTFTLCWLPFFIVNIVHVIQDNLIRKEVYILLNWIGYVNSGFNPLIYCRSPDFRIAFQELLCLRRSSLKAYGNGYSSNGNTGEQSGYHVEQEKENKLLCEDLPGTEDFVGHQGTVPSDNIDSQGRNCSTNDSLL
# Active calls of the source: *; ? = inconclusive; . = not tested or not shown; [ ] = dose if it differs, or a comment. The list is not random: actives were taken first. Their share in the collection is about 2.9%. Unless noted, the call rests on the fitted dose curve; in most records, active means well fitted curve in the direction sought with a large enough effect; inconclusive means small, poorly fitted or top-dose-only effect, or another doubt; inactive means no such curve, though single readings can be large; an effect the other way counts as inactive or inconclusive.
SMILES,mIDH1 inhibitor,a7 integrin act,DRD3 agonist,D3 antag,B2AR arrestin
O=C(CN1CCN(c2ccccc2F)CC1)Nc1ccccc1F,12%,-6%,-13,-58*,0%
CC(=NNc1nc2ccccc2s1)c1ccncn1,7%,-51%,-9,-57*,.
Cc1nn(C)c2c1c(C(F)(F)F)cc(=O)n2C(C)C(=O)NCCC(C)C (configuration not stated),-12%,.,-8,.,.
CCOC(=O)C1CCN(Cc2ccc(O)c3ncccc23)CC1,0%,-51%,-19,-93*,?
CCCC[C@@H]1CNC(=O)C(=O)N1CCCc1cc(OC)c(OC)c(OC)c1,0%,24%,30*,32,0%
COc1ccc(-n2c(-c3cccc(C)c3[N+](=O)[O-])n[nH]c2=S)cc1,2%,35%,-12,-57*,0%
O=S1(=O)CCOC[C@H](c2ccccc2)N1Cc1ccccc1,22%,30%,9,0,-1%
Cc1ccc(NS(=O)(=O)c2c(C)nc3sc(C)c(C)n3c2=O)cc1F,-17%,.,3,.,.
COc1ccc(CCN2C(=O)/C(=C\c3ccco3)SC2=S)cc1OC,1%,0%,59*,17,0%
COc1ccccc1CN1CCC(CNC(=O)c2cnn(-c3ccc(Cl)cc3)c2C2CCN(C(=O)OC(C)(C)C)CC2)CC1,15%,.,-13,.,.
c1ccc(COc2cccc(CN3CCCCC3)c2)cc1,3%,-51%,-23,?,-1%
Cc1cccc(NC(=O)c2cccc(N3CCCS3(=O)=O)c2)c1,18%,.,-20,.,.
Cc1ccc(N=C(NOCc2ccc(Cl)cc2Cl)c2nonc2N)c(C)c1,0%,-34%,-15,0,0%
Fc1ccccc1N1CCN(C(c2ccccn2)c2nnnn2C2CCCCC2)CC1 (configuration not stated),-3%,9%,0,5,0%
CC(C)Oc1ccc(C2CC(=O)N(Nc3ccc([N+](=O)[O-])cc3[N+](=O)[O-])C2=O)cc1 (configuration not stated),3%,4%,-21,-51*,0%
O=c1n(-c2ccccc2)c(=O)n2n1CCC2,6%,12%,1,16,-1%
COc1ccccc1N1CCN(C(c2ccccn2)c2nnnn2C2CCCCC2)CC1 (configuration not stated),-1%,23%,1,-66*,0%
OC(COCc1cccs1)CN1CCN(c2ccccn2)CC1 (configuration not stated),4%,5%,57*,-25,0%
CC(c1ccccc1)N1C(=O)c2ccc(C(=O)Nc3ccccc3C(=O)O)cc2C1=O (configuration not stated),9%,-37%,32*,105,0%
COc1cccc(C2CC(C(F)(F)F)n3nc(C(=O)Nc4c(C)n(C)n(-c5ccccc5)c4=O)cc3N2)c1 (configuration not stated),0%,-16%,5,-87*,0%
CCN1CCN(C(=O)c2ccc3c(c2)N(Cc2ccccc2)C(=O)c2ccccc2S3=O)CC1 (configuration not stated),12%,-18%,-13,-56*,0%
COc1ccc(Cn2c(C(=O)O)c(CNCc3ccc(SC)cc3)c3ccc(OC)cc32)cc1,-15%,.,-38,.,.
COc1ccc(C(CNC(=O)c2oc3ccccc3c2C)N2CCCCC2)cc1 (configuration not stated),0%,.,-24,.,.
COc1nc2ccccc2cc1-c1noc(-c2cccnc2)n1,.,.,.,.,0%
O=C1c2ccccc2C(=O)c2c1oc(C(F)(F)F)c2C(=O)c1ccccc1,11%,-8%,-20,-70*,0%
SMILES,mIDH1 inhibitor,a7 integrin act,DRD3 agonist,D3 antag,B2AR arrestin
COc1ccc([C@]23Cc4cc(C#N)ccc4[C@H](O2)c2c(cc(C)n(Cc4ccccc4)c2=O)O3)cc1,.,.,.,.,0%[9.22 µM]
O=C(Nc1sc2c(c1C(=O)O)CCC2)c1ccccc1,23%,8%,-3,-52*,0%
COc1cccc(C(=O)NC2CC3CCCC(C2)N3Cc2ccc(C)cc2)c1 (configuration not stated),1%,0%,-18,-112*,0%
Cc1n(N)c2ccccc2[n+]1CC(=O)c1ccccc1,21%,-22%,-11,-82*,0%
Cc1ccc(C2CC(C(F)(F)F)n3nc(C(=O)Nc4c(C)n(C)n(-c5ccccc5)c4=O)cc3N2)cc1 (configuration not stated),4%,-16%,-3,-7,-1%
CCOc1ccc(CCNC(=O)c2ccc(Cn3c(=O)c4cccn4c4cccnc43)cc2)cc1,-7%,.,-4,.,.
CCOc1ccc(CCNC(=O)Cn2ccc3ccccc3c2=O)cc1OCC,-5%,-6%,9,5,0%
CCOCCN1CCN(C2c3ccccc3CSc3ccccc32)CC1 (configuration not stated),0%,-29%,-34,-76*,.
CCc1ccc(-n2c(C)nc3cc(C(=O)NCCc4ccccc4)ccc32)cc1,13%,.,-14,.,.
CCCCOc1ccc(C(=O)C(CN2CCOCC2)c2ccccc2)cc1 (configuration not stated),1%,-57%,-2,-54*,-1%
O=C(C1=C[C@@H](c2csc3ccccc23)C[C@@H](OCc2ccc(CO)cc2)O1)N1CCN(Cc2ccccc2)CC1,0%,-4%,-7,-53*,0%
O=C(NCC1CCCO1)c1ccccc1OCc1ccc(F)cc1 (configuration not stated),3%,1%,-5,-66*,0%
C=CS(=O)(=O)c1sc(Cl)c(N2CCOCC2)c1[N+](=O)[O-],?,-70%,-16,-72*,-1%
Cc1cc(/C=N/Nc2ccc([N+](=O)[O-])cn2)c(C)n1-c1ccccc1,-6%,-26%,-4,?,1%
c1ccc2c(c1)CCN(CCCNc1nc3ccccc3n3cnnc13)C2,10%,8%,-20,-109*,0%
O=C(COC(=O)C1CCCCC1)Nc1cccc(Br)c1,-2%,-19%,-2,-5,0%
CCc1cc(OCCCCNCc2ccccc2)ccc1Cl,0%,-51%,-13,?,0%
Cc1cccc(-c2n[nH]c(=S)n2-c2ccccc2)c1[N+](=O)[O-],0%,10%,3,-20,-1%
CC(=O)Nc1ccc(N=NC2C(=O)N(C(N)=S)N=C2C)cc1 (configuration not stated),1%,?,-16,-13,0%
CCCOc1cccc(C(=O)N2CCCCC2CCN2CCCCC2)c1 (configuration not stated),7%,.,-42,.,.
COc1ccc(-c2nnc3n2N=C(C)CS3)cc1,1%,8%,1,-4,0%
COc1ccc(-n2c(Cc3cccn3C)nnc2SCC(=O)Nc2ccccc2C)cc1,-3%,1%,0,-7,5%
Cc1ccc(S(=O)(=O)CCC(=O)N2CCN(c3ccc(Cl)cc3)CC2)cc1,14%,-49%,32*,13,0%
CCC1Nc2ncnc(N3CCCCC3)c2N(Cc2ccc(C)cc2)C1=O (configuration not stated),4%,18%,-9,?,0%
O=C(O)c1cccc(NC(=O)c2cc3cc(Br)cc(Br)c3oc2=O)c1,.,.,3,.,.
